Each structure is given as a SMILES string. Among all 300,000 compounds or so, about 4,000 (1.3%) were called active. The list comes from a sample in which actives are over-represented; it also holds similar structures and randomly drawn compounds. Unmarked numbers belong to inactive results.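 How the source made its calls: active means mean replicate score, as percent of positive control median, at least 50; inconclusive means mean below 50 but one replicate at or above 50; inactive means mean and every replicate below 50.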

A short description of the assay: kanamycin survival loss of SKKanGAS strain – BacTiter-Glo luminescence, streptokinase expression inhibitor project, primary screen (AID 1662).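 Further: strain carries kanamycin resistance gene driven by streptokinase promoter and grows in 40 µg/ml kanamycin; loss of luminescence reflects streptokinase promoter inhibition or plain growth inhibition; 0% = median of DMSO wells and 100% = positive control at its reference dose.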 The conditions noted are these: S. pyogenes SKKanGAS, kanamycin growth, 6 h, at 7.5 µM, hits give high values.
Usually inhibition stands for the relative decrease from the control value, in per cent. On to `Cc1cccc(NC(=S)Nc2ccc(Cl)c(Cl)c2)c1`, for which the inhibition is 82% (active). Consider `CC(C)CC[n+]1ccn(C2=C([O-])c3ccccc3C(=O)/C2=N\S(=O)(=O)c2ccccc2)c1`, for which the inhibition was 62.6% (active). Under `COc1cc(C2C(C(=O)c3ccco3)=C(O)C(=O)N2c2cc(C)on2)ccc1OCc1ccccc1` (centres undefined) stands 2.64%; under `CCOCCCNC(=S)N1CCC(NC(=O)C2CCCCC2)CC1`, -0.571%.

`COc1ccc(C(=O)NCC(=O)N/N=C/c2ccc([N+](=O)[O-])s2)cc1OC`: the inhibition is -2.08%. The value for `CC1=C(C(=O)Nc2ccccc2)C(c2cccs2)C(C#N)=C(SCC#N)N1` (centres undefined) was 15.4%; that for `NC(=O)Cn1cc(/C=N\NS(=O)(=O)c2ccccc2)c2ccccc21` was -0.681%. The value for `Cc1ccc(NC(=O)c2nc[nH]c2C(=O)N[C@@H](CCCCNC(=O)OC(C)(C)C)C(=O)OC(C)(C)C)cc1` was 76.8% (active); that for `CCC(=O)Nc1ccc(-c2ccc(N3CCCCC3)nn2)cc1` was 1.15%. Under `Cc1ccc(NC(=O)C2CC(=O)N(c3ccc4c(c3)OCCO4)C2)cc1S(=O)(=O)N1CCCCCC1` (centres undefined) stands -2.91%.

Turning to `CCOC(=O)c1oc2ccccc2c1NC(=O)c1cccs1`, the inhibition is -5.47%. For `O=C(COC(=O)CSc1nnc(-c2ccc(Cl)cc2)o1)Nc1cc(Cl)cc(Cl)c1`, the inhibition is 3.37%. In the case of `CCCC(=O)Nc1nc2ccc(NC(=O)c3cccnc3)cc2s1`, the inhibition is -13.3%.

With `OC(COc1cccc2ccccc12)CN1CCN(c2ccccn2)CC1` (centres undefined), the inhibition was 13.1%. As to `CCCCCCn1c(SCC(=O)c2ccccc2)nc2c1c(=O)[nH]c(=O)n2C`, the inhibition was 73.3% (active). Take `COc1ccc(S(=O)(=O)NCc2cccnc2)cc1NC(=O)c1ccc(C)cc1`: the inhibition was -12.6%. For `CCOC(=O)c1nnn(CC(=O)Nc2cccc(F)c2)c1C(=O)OCC`, the inhibition is -0.0535%.

For `CSCCNC(=O)c1ccc2nc(Cc3ccccc3F)oc2c1`, the inhibition was 2.77%.

For `Cc1ccc(-c2csc(NNC(=O)c3ccccc3)n2)cc1`, the inhibition is 55.1% (active).

Turning to `COC(=O)c1cc(OC)ccc1-c1ccc(OC)cc1`, the inhibition was 11%.

As for `CO/N=C(\C(=O)N[C@@H]1C(=O)N2C(C(=O)O)=C(COC(C)=O)CS[C@H]12)c1csc(N)n1` (stereo in doubt), the inhibition was 33%. As to `Cc1cc2c(c(=O)n1C)C(C(C)C)C(C#N)=C(N)O2` (centres undefined), the inhibition was -0.711%. As for `Cc1ccccc1C(=O)OC1OC(=O)C(Cl)=C1Nc1ccccc1` (centres undefined), the inhibition is 3.76%.

Take `CCCn1c(NC(=O)C23CC4CC(CC(O)(C4)C2)C3)nc2ccccc21`: the inhibition is 54.4% (active). On to `CN(C)CCCN1C(=O)CSC1c1ccc([N+](=O)[O-])cc1` (centres undefined), for which the inhibition is 2.76%. Take `CSc1ccc(CNC(=O)c2ccc(NC(=O)C3=CSCCO3)cc2)cc1`: the inhibition is -10.5%. As for `Cc1ccccc1C(=O)Nc1ccccc1Sc1ccccc1`, the inhibition is 25.4%.

On to `CC1Cc2cc(/C(O)=C3\C(=O)C(=O)N(Cc4cccnc4)C3c3ccccc3F)ccc2O1` (centres undefined), for which the inhibition was 12.9%. In the case of `CC1Cn2c(nnc2-c2cccs2)S1` (centres undefined), the inhibition was -5.31%. As for `COc1cccc(/C=N/NC(=O)c2[nH]nc3c2CCc2ccccc2-3)c1O`, the inhibition was 79% (active).

Turning to `CC(=O)NC(Cc1c[nH]c2ccccc12)C(=O)O` (centres undefined), the inhibition is 4.27%. As to `Cc1ccccc1N1CCN(C2CCCN(C(=O)c3ocnc3C)C2)CC1` (centres undefined), the inhibition is -0.706%. Under `Cc1cc(-c2ccc(C)c(S(=O)(=O)NC(C)Cc3ccco3)c2)on1` (centres undefined) stands 2.44%. Take `COc1ccc(NC(=O)CS(=O)(=O)c2ccccc2)cc1`: the inhibition is -4.25%. Take `CCCc1cc(=O)n2[nH]c(C)c(-c3ccc(Cl)cc3)c2n1`: the inhibition was 53.5% (active).

In the case of `O=C(CC1CCCCC1)Nc1c2c(nn1-c1ccc(F)cc1)CS(=O)(=O)C2`, the inhibition was -9.45%. For `COc1ccc(-n2c(SCC(=O)Nc3ccc4c(c3)OCO4)nnc2C(C)N2CCCCC2)cc1` (centres undefined), the inhibition is -5.05%. As for `Oc1ccc2ccccc2c1N=Nc1nccs1`, the inhibition was 106% (active). The value for `COc1ccc(OCC(=O)NCCS(=O)(=O)N2CCN(c3ccc(F)cc3)CC2)cc1` was -2.54%. `COc1ccc2sc(N(CCCN(C)C)C(=O)c3ccc(S(=O)(=O)N(C)C4CCCCC4)cc3)nc2c1`: the inhibition was -0.457%. `c1ccc(-c2cc3c(NCC4COc5ccccc5O4)ncnc3s2)cc1` (centres undefined): the inhibition was 74.2% (active). As to `CC(C)(C)c1ccc(C(=O)NCCn2c(N)c(C#N)c3nc4ccccc4nc32)cc1`, the inhibition was 8.82%. On to `CC(C)CN(Cc1c(O)ccc2c(=O)c(-c3ccccc3)coc12)CC(C)C`, for which the inhibition is 0.595%.

For `CCN1C(=O)[C@H]2[C@@H](c3ccc(-c4ccc(F)cc4)cc3)N[C@@](Cc3ccccc3)(C(=O)OC)[C@H]2C1=O`, the inhibition was 9.27%.

In the case of `COc1ccc(Cc2nc(-c3ccccn3)no2)cc1OC`, the inhibition is 29.5%. In the case of `COc1cc(C=O)ccc1Oc1nnnn1-c1ccccc1`, the inhibition is 24.2%. The value for `O=[N+]([O-])c1ccc(O)c(/C=N/Nc2ccccc2[N+](=O)[O-])c1` was 17.8%; that for `O=C(Nc1ccccc1Cl)Nc1cccc2cccnc12` was -4.43%; that for `FC(F)(F)c1cccc(-c2cc3ccccc3nc2N2CCCC2)c1` was 51.7% (active). On to `COc1cc2c3c(c1)/C(=C1/SC(=S)NC1=O)C(=O)N3C(C)(C)C=C2C`, for which the inhibition is 61.3% (active). Under `COc1ccc(CCNC(=O)C(=O)Nc2ccc3nc4n(c(=O)c3c2)CCCCC4)cc1OC` stands 58.4% (active); under `Cc1cc(C)cc(OCC(=O)Nc2cc(NC(=O)COc3cc(C)cc(C)c3)cc(C(=O)O)c2)c1`, 26%; under `COC(=O)C1=C(C)NC(=O)CC1c1ccccc1OC` (centres undefined), 4.98%.

As for `CCOc1ccc(CN(C)C(=O)c2ccc(=O)[nH]c2)cc1`, the inhibition was 1.34%. With `N#C/C(=C(/O)COc1cccc2ccccc12)c1nc2ccccc2[nH]1`, the inhibition was 7.13%. Regarding `O=S(=O)(c1cccc(-c2cn3ccccc3n2)c1)N1CCCC1`, the inhibition was -3.54%.

Take `Cc1ccc(-n2[nH]c(C)c(/C=N/N3C(=O)c4cccc5cccc(c45)C3=O)c2=O)cc1`: the inhibition was 8.48%. As to `COc1ccccc1NC(=O)CSc1nc2sc3c(c2c(=O)n1-c1ccccc1)CCN(C)C3`, the inhibition was -17%. As to `Cc1cc(N2C(=O)C(=O)/C(=C(/O)c3ccccc3)C2c2cccc(Br)c2)no1` (centres undefined), the inhibition was 16.7%.

With `O=C(CSc1nc2ccccc2c(=O)[nH]1)Nc1nc(-c2ccc(Br)cc2)cs1`, the inhibition is 4.78%. Regarding `CC(=O)Nc1ccc(Nc2ncnc3c2nnn3Cc2ccccc2Cl)cc1`, the inhibition is 1.15%.

In the case of `COc1cc2c(cc1NC(=O)COC(=O)/C=C/c1ccccc1)oc1ccccc12`, the inhibition was -12.9%. For the molecule `O=C(Nc1ccc(Cl)c(Cl)c1)N1CC=C(c2ccccc2)CC1`, the inhibition was 58.4% (active). For `COc1ccccc1NC(=S)N1CCN(c2ccc(F)cc2)CC1`, the inhibition is -4.99%. Take `N#CC1(NC(=O)COC(=O)Cc2n[nH]c(=O)c3ccccc23)CCCCC1`: the inhibition is -3.3%.

In the case of `Oc1ccc(Br)cc1/C=N/Nc1ccccn1`, the inhibition is 106% (active).

Turning to `CCOC(=O)c1ccc(NC(=O)c2nc[nH]c2C(=O)N[C@@H](CCCCNC(=O)OC(C)(C)C)C(=O)OC(C)(C)C)cc1`, the inhibition is 50.8% (active). Under `COCCNC(=S)N(CCc1c(C)[nH]c2ccc(C)cc12)Cc1cccnc1` stands 8.58%; under `CCCCN(CC)C(=S)Nc1ccc2nc3n(c(=O)c2c1)CCCCC3`, 2.4%. Turning to `Cc1ccc(C(C)C)cc1OCC(=O)Nc1ccccc1N1CCCC1`, the inhibition was 69.7% (active). In the case of `CCOc1ccc(C(=O)NC(=S)Nc2ccc(N3CCOCC3)c(Cl)c2)cc1[N+](=O)[O-]`, the inhibition was 84% (active). `O=C(O)C(c1ccccc1)N1C(=O)/C(=C\c2ccc(-c3cccc(Cl)c3)o2)SC1=S` (centres undefined): the inhibition was 94% (active).

With `COc1ccc(N2CCC(CNC(=S)Nc3c(C)cccc3C)C2)cc1` (centres undefined), the inhibition is -4.36%. As to `CCN(CC)S(=O)(=O)c1ccc(N2CCOCC2)c(NC(=O)C2COc3ccccc3O2)c1` (centres undefined), the inhibition is 2.77%. With `CCOCCCNc1nc(-c2ccccc2)nc2ccccc12`, the inhibition was -2.19%. Turning to `Nc1nonc1-n1nnc(C(=O)N/N=C/c2ccccc2O)c1CN1CCCC1`, the inhibition is -2.71%. `COc1ccccc1N1CCN(C(=O)CCS(=O)(=O)c2ccc3c(c2)NC(=O)C(C)S3)CC1` (centres undefined): the inhibition is -2.2%.

As for `CC(NS(=O)(=O)c1ccc(Br)cc1)C(=O)NCC1CCCO1` (centres undefined), the inhibition is -0.664%. Regarding `O=C(CN1CCSCC1)N/N=C/c1ccc(F)cc1F`, the inhibition was -4.84%. `Cc1cc(C)c2nc(-c3cccnc3)cc(C(=O)Nc3ccc(S(=O)(=O)Nc4onc(C)c4C)cc3)c2c1`: the inhibition was 64.7% (active).

As to `Cc1ccc(-n2ncc3c2CC(C)(C)CC3NC(=O)Cc2c(C)noc2C)cc1` (centres undefined), the inhibition is -4.1%.

`CCOC(=O)CC(NC(=O)C1c2ccccc2Oc2ccccc21)c1ccc(C)cc1` (centres undefined): the inhibition is 5.34%. In the case of `CN1CCN(C(=O)CCc2nc(-c3ccc(Cl)cc3)no2)CC1`, the inhibition is -5.8%.

Consider `CCN(CCn1cccn1)C(=O)CC1C(=O)NCCN1Cc1cccc(OC)c1OC` (centres undefined), for which the inhibition is -6.29%. Regarding `O=C1CCCc2c1nc(-c1cccc(Cl)c1)n2O`, the inhibition is -3.24%. Take `COc1cc(/C=N/Nc2nn3cnnc3c3ccccc23)cc(OC)c1OC`: the inhibition is -2.2%. As for `c1ccc2sc(NN=C3CCCC3)nc2c1`, the inhibition is 18.5%. Regarding `O=C1CC2(CCCC2)Oc2ccc(Cl)cc21`, the inhibition was 9.19%. With `O=C(O)c1ccc(Cn2c(=S)[nH]c3cc(Cl)ccc3c2=O)cc1`, the inhibition was 9.12%. Regarding `CN(C)Cc1ccc(F)cc1Sc1cc(Cl)ccc1Cl`, the inhibition was -3.54%.

Consider `COc1ccc(CCNC(=O)COC(=O)Cc2cc(OC)c(OC)c(OC)c2)cc1`, for which the inhibition is 1.27%. For the molecule `CCOc1ccccc1NC(=O)C12CC3CC(C1)CC(c1ccc(C)cc1)(C3)C2`, the inhibition is 20.1%. For `COc1ccc(Cl)cc1NC(=O)CN(C)Cc1ccc(OC)c(OC)c1`, the inhibition was 19.7%.

`COc1ccc(-c2nn(-c3ccccc3)cc2/C=N/Nc2ccccn2)cc1OC`: the inhibition is 16.9%.

For the origin of these results see PubChem BioAssay AID1662 (Broad Institute, 2009).
